# Source: PubChem BioAssay AID588726 (The Scripps Research Institute Molecular Screening Center, 2011)
# Among all 360,000 compounds or so, about 8,200 (2.3%) were called active. Shown is part of a subset that was picked to be rich in actives. Values without a mark were called inactive. Rule as the data show it: active = inhibition above about 27%; inactive = the rest.
# Biological target: Fructose-bisphosphate aldolase (Mycobacterium tuberculosis (strain ATCC 25618 / H37Rv)) (UniProt P9WQA3)
# Experiment: M. tuberculosis aldolase activity blockers – biochemical, fluorescence, strain H37Rv, primary screen (AID 588726);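 also: 0% = vehicle and 100% = reference inhibitor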
# Details: purified M. tuberculosis FBA, fluorescence read-out, at 1 µM, stronger effect = higher value
# Sequence of Fructose-bisphosphate aldolase (Mycobacterium tuberculosis (strain ATCC 25618 / H37Rv)) (P9WQA3 whole entry, looked up): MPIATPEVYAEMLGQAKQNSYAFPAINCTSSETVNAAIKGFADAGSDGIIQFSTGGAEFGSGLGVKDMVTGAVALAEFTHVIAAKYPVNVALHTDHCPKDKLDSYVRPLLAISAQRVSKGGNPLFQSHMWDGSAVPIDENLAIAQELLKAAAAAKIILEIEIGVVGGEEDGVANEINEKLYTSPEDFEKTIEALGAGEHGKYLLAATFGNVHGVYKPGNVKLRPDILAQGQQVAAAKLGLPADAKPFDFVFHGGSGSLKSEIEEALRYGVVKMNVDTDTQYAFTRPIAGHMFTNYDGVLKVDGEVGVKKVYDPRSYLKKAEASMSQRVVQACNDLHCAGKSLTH
row,SMILES,inhibition
1,CC(=O)N1CCOc2ccc(S(=O)(=O)N3CCC(C(=O)Nc4ccccc4F)CC3)cc21,3.64%
2,CC1CCCCN1CCCNC(=O)Cn1ncc2c([nH]c3ccccc32)c1=O (stereo not given),12%
3,C=CCn1c(SCc2nnc(-c3ccccc3)o2)nnc1C(O)c1ccccc1 (stereo not given),1.46%
4,CCC1CCCCN1C(=O)CSc1nc2c(c(=O)n1C)SC(C)C2 (stereo not given),-1.89%
5,CN(CC(=O)Nc1ccccc1C(F)(F)F)C(=O)Cc1ccccc1F,-1.8%
6,CC(C)COP(=O)(c1ccc(N(C)C)cc1)C(Nc1ccccc1)c1cccnc1 (stereo not given),6.04%
7,COc1cc2c(cc1O)C(SC)=NC(C)(C)C2,0.86%
8,Cc1ccc2nc(NCCCNC(=O)c3cnccn3)c(C#N)cc2c1,22.9%
9,C=CCc1cccc2cc(C(=O)N3CCN(C(=O)OCC)CC3)c(=O)oc12,1.44%
10,Cn1cccc1C(C#N)c1ccccc1C#N (stereo not given),-1.4%
11,COC(=O)c1cccnc1NC(=S)NC(C)C,-6.99%
12,O=C1OCCN1C(=O)[C@H]1[C@H](c2ccc(Cl)cc2)C(c2cccc(Cl)c2)=NN1c1ccc(Br)cc1,57.4% (active)
13,COCCCN1C(=O)C(=O)/C(=C(/O)c2ccc(S(=O)(=O)N3CCOCC3)cc2)C1c1ccc(F)cc1 (stereo not given),4.42%
14,O=C(CC[C@H]1O[C@@H](n2ccc(=O)[nH]c2=O)[C@H](O)[C@@H]1O)N[C@H](Cc1ccccc1)C(=O)NCc1ccco1,1.72%
15,CC(NCCc1ccc(S(N)(=O)=O)cc1)C(=O)NCc1ccccc1 (stereo not given),0.46%
16,CCn1c(SCC(=O)Nc2nc(C)cs2)nnc1C(C)NC(=O)c1ccccc1 (stereo not given),0.82%
17,COc1ccccc1NC(=O)COc1ccc(C(=O)OCC(=O)N(C(C)C)C(C)C)cc1OC,33.2% (active)
18,CC(C)N(C(=O)CSc1nc(COc2ccccc2)nc2ccccc12)C(C)C,-0.47%
19,O=C(CN1CCN(S(=O)(=O)/C=C/c2ccccc2)CC1)NC(=O)NCc1ccco1,-1.09%
20,CC1(C)Cc2c(sc(NC(=O)C(=O)N3CCOCC3)c2C#N)CO1,1.66%

row,SMILES,inhibition
1,CN1CCN(Cc2ccc(OC(F)(F)F)cc2)CC1,-3.02%
2,CCCN1C2=C(C(=O)CCC2)C(c2ccc(O)c(Br)c2)C2=C1CCCC2=O,-1.2%
3,Clc1cccc(Cc2c(-c3cccc(Cl)c3)nc3ccc(Cl)cn23)c1,6.59%
4,CCCCN1CC(COc2ccccc2)Oc2cccc(F)c2S1(=O)=O (stereo not given),-2.92%
5,CCOC(=O)N1CCN(C(=O)CSc2nc(C)nc3c2c(=O)n(C)c(=O)n3C)CC1,4.39%
6,c1cc(-c2ccc3[nH]ccc3c2)n2ccnc2c1,81.5% (active)
7,O=C(Cc1ccc(Br)cc1)NCCN1CCOCC1,1.41%
8,CC12CCC(C(=O)N3CCN(c4ncccn4)CC3)(c3nc4ccccc4nc31)C2(C)C (stereo not given),30% (active)
9,O=[N+]([O-])c1cccc(/C=N/Nc2ncc(Br)cn2)c1,144% (active)
10,Cc1oc(C(N)=O)cc1COc1ccc(C(N)=O)cc1,3.54%
11,Cc1cccc(NC(=O)c2sc3nc(N4CCOCC4)c4c(c3c2N)CCCC4)c1,39.1% (active)
12,CCOc1ccc(-c2nc(C)sc2CC(=O)O)cc1,5.29%
13,CC(C)C(c1nnnn1C(C)(C)C)N1CCN(Cc2cccnc2)CC1 (stereo not given),0.62%
14,O=C(N=C1SC2CS(=O)(=O)CC2N1c1cc(Cl)ccc1Cl)C1CC1 (stereo not given),0.93%
15,CC(=O)c1cccc(NC(=O)COc2ccc(S(=O)(=O)N3CCOCC3)cc2)c1,-1.21%
16,CCOC(=O)NN1C(=O)c2ccccc2NC1c1cccc(O)c1 (stereo not given),31.7% (active)
17,COc1ccccc1CNC(=O)C1CCN(C(=O)[C@@H]2Cc3ccccc3CN2)CC1,-1.63%
18,CC(=O)Nc1cc2ccc(OC(C)=O)cc2oc1=O,179% (active)
19,Cc1nc(NCCN)c(C#N)c2c1COC(C)(C)C2,27.9% (active)
20,COc1ccc(-c2cc3nc(NCCOc4ccccc4)ccn3n2)cc1,9.7%

row,SMILES,inhibition
1,CC(=O)c1ccc(N2CCN(CC(O)c3ccccc3)CC2)cc1 (stereo not given),-0.54%
2,CC(=O)N1C(=O)/C(=C2\SC(=S)N(NC(=O)c3ccc(O)cc3)C2=O)c2ccccc21,31.8% (active)
3,COc1ccc(C(=O)NC2CCN(C(=O)Nc3ccc(F)cc3)CC2)cc1,-0.69%
4,CCc1n[nH]c(=S)n1/N=C/c1c[nH]c2ccc(Br)cc12,4.89%
5,CCOC(=O)NN1C(=O)c2ccccc2NC1c1ccccc1O (stereo not given),26.2%
6,O=C(Nc1nnc(C2=COCCO2)o1)c1ccc([N+](=O)[O-])s1,-5.53%
7,CCOC(=O)c1c(S(=O)(=O)Nc2ccc(CN3CCC(C)CC3)cc2)c(C)n(C)c1C,1.42%
8,CN1C(=O)c2ccc(C(=O)Nc3ccc(Br)cn3)cc2C1=O,-2.34%
9,CC(C)[C@@H](C(=O)O)N(Cc1cccc(CN([C@H](C(=O)O)C(C)C)S(C)(=O)=O)c1)S(C)(=O)=O,5.75%
10,Cc1ccccc1NC(=O)NC1(C(=O)N2CCCC2)CCCCC1,-0.74%
11,CC(C)CC(=O)N=C1SC2CS(=O)(=O)CC2N1CCc1ccccc1 (stereo not given),-1.54%
12,COc1cccc(N(CC(=O)NC2CCCC2)C(=O)Cn2nnc(-c3ccc(C)o3)n2)c1,2.95%
13,CCN(C(=O)CSc1ncnc2c1cnn2-c1ccccc1)C1CCS(=O)(=O)C1 (stereo not given),32.7% (active)
14,CCCN(C(=O)COC(=O)CNS(=O)(=O)c1ccc(NC(C)=O)cc1)C1CCS(=O)(=O)C1 (stereo not given),1.9%
15,O=C(Cc1ccccc1[N+](=O)[O-])N1CCN(Cc2ccc3c(c2)OCO3)CC1,0.16%
16,CCOC(=O)COc1cc(OCC(=O)OCC)c2c(=O)cc(-c3ccccc3)oc2c1,39.2% (active)
17,Cc1c(OC(C)C(=O)NCC2CCC(C(=O)O)CC2)ccc2c1oc(=O)c1ccccc12 (stereo not given),11.2%
18,O=C1N[C@@H](Cc2ccccc2)C(=O)N2[C@@H]3N(S(=O)(=O)c4ccc(F)cc4)c4ccccc4[C@]3(Br)C[C@@H]12,-1.67%
19,CC(C)(C)C(=O)NC1CC2CCCC(C1)N2C(=O)Nc1ccccc1F (stereo not given),-0.96%
20,O=C(CN1CCN(S(=O)(=O)c2ccc(F)cc2)CC1)NC1CC1,0.31%
